Assay results from PubChem BioAssay AID1159580 (chemical genetic matrix, 2015).
Where “and” joins values, the source holds several entries; their conditions need not be identical. Identical values can stand only once. Screen size: about 5,500 compounds; about 2,000 (36%) were called active. Roughly 18% stayed inconclusive and do not appear here. No stated cut-off is given here; in the data, active means normalized growth mostly below about 0.91 (no sharp cut-off); inconclusive means no clear call, values can overlap the other calls; inactive means mostly above about 0.92. The list shows a part of the results.

Test: chemical genetic growth profiling, strain panel (AID 1159580);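 further: tested at 20 µM; growth read once vehicle control cultures reached saturation at 30 °C; 1 = growth at the plate median or of vehicle wells; lower values mean less growth of the strain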
Conditions: growth OD
[1] = S. cerevisiae deletion strains, locus YAL013W, strain DEP1, hits give low values
[2] = S. cerevisiae deletion strains, locus YBR229C, strain ROT2, hits give low values
[3] = S. cerevisiae deletion strains, locus YDL101C, strain DUN1, hits give low values
[4] = S. cerevisiae deletion strains, locus YDL134C, strain PPH21, hits give low values
[5] = S. cerevisiae deletion strains, locus YDR150W, strain NUM1, hits give low values
[6] = S. cerevisiae deletion strains, locus YEL061C, strain CIN8, hits give low values
[7] = S. cerevisiae deletion strains, locus YGR078C, strain PAC10, hits give low values
[8] = S. cerevisiae deletion strains, locus YGR229C, strain SMI1, hits give low values
[9] = S. cerevisiae deletion strains, locus YHR030C, strain SLT2, hits give low values
[10] = S. cerevisiae deletion strains, locus YJR043C, strain POL32, hits give low values
[11] = S. cerevisiae deletion strains, locus YJR075W, strain HOC1, hits give low values
[12] = S. cerevisiae deletion strains, locus YKL190W, strain CNB1, hits give low values
[13] = S. cerevisiae deletion strains, locus YLR039C, strain RIC1, hits give low values
[14] = S. cerevisiae deletion strains, locus YLR262C, strain YPT6, hits give low values
[15] = S. cerevisiae deletion strains, locus YMR263W, strain SAP30, hits give low values
[16] = S. cerevisiae deletion strains, locus YMR307W, strain GAS1, hits give low values
[17] = S. cerevisiae deletion strains, locus YNL128W, strain TEP1, hits give low values
[18] = S. cerevisiae deletion strains, locus YNL153C, strain GIM3, hits give low values
[19] = S. cerevisiae deletion strains, locus YNL322C, strain KRE1, hits give low values
[20] = S. cerevisiae deletion strains, locus YOL006C, strain TOP1, hits give low values
[21] = S. cerevisiae deletion strains, locus YPL055C, strain LGE1, hits give low values
[22] = S. cerevisiae deletion strains, locus YPL241C, strain CIN2, hits give low values
[23] = S. cerevisiae deletion strains, locus YAL040C, strain CLN3, hits give low values
[24] = S. cerevisiae deletion strains, locus YDR363W, strain ESC2, hits give low values
[25] = S. cerevisiae deletion strains, locus YER002W, strain NOP16, hits give low values
[26] = S. cerevisiae deletion strains, locus YNL175C, strain NOP13, hits give low values
[27] = S. cerevisiae deletion strains, locus YNL197C, strain WHI3, hits give low values
[28] = S. cerevisiae deletion strains, locus YNL224C, strain SQS1, hits give low values
[29] = S. cerevisiae deletion strains, locus YOR083W, strain WHI5 (second series), hits give low values

Measured: normalized growth

CC(C)OC(=O)Nc1cccc(Cl)c1
inactive: [1] 0.988 | [2] 0.979 | S. cerevisiae deletion strains, locus YCL029C, strain bik1, hits give low values 0.991 | S. cerevisiae deletion strains, locus YDL035C, strain GPR1, hits give low values 0.966 | S. cerevisiae deletion strains, locus YDL074C, strain BRE1, hits give low values 0.899 | [3] 0.986 | [4] 0.973 | S. cerevisiae deletion strains, locus YDL185W, strain tfp1, hits give low values 0.997 | S. cerevisiae deletion strains, locus YDL192W, strain arf1, hits give low values 0.995 | S. cerevisiae deletion strains, locus YDR101C, strain arx1, hits give low values 0.984 | [5] 0.992 | S. cerevisiae deletion strains, locus YDR162C, strain NBP2, hits give low values 0.979 | S. cerevisiae deletion strains, locus YDR318W, strain mcm21, hits give low values 0.978 | S. cerevisiae deletion strains, locus YDR388W, hits give low values 0.989 | S. cerevisiae deletion strains, locus YDR502C, strain sam2, hits give low values 0.973 | [6] 0.992 | S. cerevisiae deletion strains, locus YER110C, hits give low values 0.986 | S. cerevisiae deletion strains, locus YER155C, strain BEM2, hits give low values 0.987 | S. cerevisiae deletion strains, locus YER167W, strain BCK2, hits give low values 0.949 | S. cerevisiae deletion strains, locus YGL078C, strain dbp3, hits give low values 0.997 | S. cerevisiae deletion strains, locus YGL086W, strain mad1, hits give low values 0.995 | S. cerevisiae deletion strains, locus YGL248W, strain PDE1, hits give low values 0.962 | [7] 0.955 | S. cerevisiae deletion strains, locus YGR135W, strain pre9, hits give low values 0.969 | [8] 0.941 | [9] 0.983 and 1.01 | S. cerevisiae deletion strains, locus YHR079C, strain IRE1 (second series), hits give low values 0.973 | S. cerevisiae deletion strains, locus YHR079C, strain IRE1, hits give low values 0.975 | S. cerevisiae deletion strains, locus YHR094C, strain hxt1, hits give low values 0.988 | S. cerevisiae deletion strains, locus YHR129C, strain ARP1, hits give low values 0.993 | S. cerevisiae deletion strains, locus YHR200W, strain rpn10, hits give low values 0.985 | S. cerevisiae deletion strains, locus YIL066C, strain RNR3, hits give low values 0.905 | S. cerevisiae deletion strains, locus YIL073C, strain SPO22, hits give low values 0.895 | S. cerevisiae deletion strains, locus YIL125W, strain kgd1, hits give low values 0.992 | S. cerevisiae deletion strains, locus YIR030C, strain dcg1, hits give low values 0.981 | S. cerevisiae deletion strains, locus YJL095W, strain BCK1, hits give low values 0.976 and 1 | S. cerevisiae deletion strains, locus YJL134W, strain LCB3, hits give low values 1.01 | S. cerevisiae deletion strains, locus YJL168C, strain set2, hits give low values 0.987 | S. cerevisiae deletion strains, locus YJL187C, strain SWE1 (second series), hits give low values 0.99 | [10] 1.07 | S. cerevisiae deletion strains, locus YJR066W, strain TOR1, hits give low values 0.937 | [11] 0.994 | S. cerevisiae deletion strains, locus YKL009W, strain mrt4, hits give low values 0.954 | S. cerevisiae deletion strains, locus YKL068W, hits give low values 0.997 | S. cerevisiae deletion strains, locus YKL085W, strain MDH1 (second series), hits give low values 0.991 | S. cerevisiae deletion strains, locus YKL085W, strain MDH1, hits give low values 0.991 | [12] 0.98 | S. cerevisiae deletion strains, locus YKR001C, strain vps1, hits give low values 0.958 | [13] 0.951 | S. cerevisiae deletion strains, locus YLR058C, strain SHM2, hits give low values 0.987 | S. cerevisiae deletion strains, locus YLR102C, strain apc9, hits give low values 0.987 | S. cerevisiae deletion strains, locus YLR113W, strain HOG1, hits give low values 0.87 | [14] 0.888 | S. cerevisiae deletion strains, locus YLR268W, strain sec22, hits give low values 0.99 | S. cerevisiae deletion strains, locus YLR330W, strain CHS5, hits give low values 0.995 | S. cerevisiae deletion strains, locus YLR342W, strain FKS1 (second series), hits give low values 0.944 | S. cerevisiae deletion strains, locus YLR371W, strain rom2, hits give low values 0.974 | S. cerevisiae deletion strains, locus YML016C, strain PPZ1, hits give low values 0.993 | S. cerevisiae deletion strains, locus YML032C, strain rad52, hits give low values 0.936 | S. cerevisiae deletion strains, locus YML124C, strain tub3, hits give low values 0.985 | S. cerevisiae deletion strains, locus YMR078C, strain ctf18, hits give low values 0.935 | S. cerevisiae deletion strains, locus YMR223W, strain ubp8, hits give low values 0.959 | [15] 0.988 | [16] 0.891 | [17] 1.01 | [18] 0.999 | S. cerevisiae deletion strains, locus YNL183C, strain NPR1, hits give low values 0.94 | S. cerevisiae deletion strains, locus YNL233W, strain BNI4, hits give low values 1 | S. cerevisiae deletion strains, locus YNL250W, strain rad50, hits give low values 0.955 | S. cerevisiae deletion strains, locus YNL271C, strain bni1, hits give low values 0.976 | S. cerevisiae deletion strains, locus YNL298W, strain CLA4, hits give low values 0.998 | [19] 1 | S. cerevisiae deletion strains, locus YNR052C, strain pop2, hits give low values 0.985 | [20] 0.712 | S. cerevisiae deletion strains, locus YOL012C, strain htz1 0.915 | S. cerevisiae deletion strains, locus YOL147C, strain pex11, hits give low values 0.98 | S. cerevisiae deletion strains, locus YOR061W, strain CKA2, hits give low values 0.992 | S. cerevisiae deletion strains, locus YOR069W, strain VPS5, hits give low values 0.996 | S. cerevisiae deletion strains, locus YOR136W, strain idh2, hits give low values 0.977 | S. cerevisiae deletion strains, locus YOR144C, strain elg1, hits give low values 0.987 | S. cerevisiae deletion strains, locus YOR184W, strain ser1, hits give low values 0.906 | S. cerevisiae deletion strains, locus YOR231W, strain MKK1, hits give low values 0.985 | S. cerevisiae deletion strains, locus YOR316C, strain cot1, hits give low values 0.995 | [21] 0.955 | [22] 0.994 | S. cerevisiae deletion strains, locus YPL256C, strain CLN2, hits give low values 0.992 | S. cerevisiae deletion strains, locus YPR119W, strain clb2, hits give low values 0.986 | S. cerevisiae deletion strains, locus YPR141C, strain kar3, hits give low values 0.995 | S. cerevisiae deletion strains, locus YPR163C, strain tif3, hits give low values 0.983 | S. cerevisiae deletion strains, locus YPR167C, strain met16, hits give low values 0.986 | S. cerevisiae deletion strains, strain wtn01, hits give low values 0.976 | S. cerevisiae strains, strain wild type, hits give low values 0.997
active: S. cerevisiae deletion strains, locus YBR021W, strain FUR4, hits give low values 0.821 | S. cerevisiae deletion strains, locus YGR252W, strain gcn5, hits give low values 0.752 | S. cerevisiae deletion strains, locus YLR418C, strain cdc73, hits give low values 0.828 | S. cerevisiae deletion strains, locus YNL067W, strain RPL9B, hits give low values 0.301 | S. cerevisiae deletion strains, locus YNL307C, strain MCK1, hits give low values 0.863

C[N+](C)(C)CC#CCOC(=O)Nc1cccc(Cl)c1
inactive: [23] 0.998 | [24] 0.987 | [25] 0.99 | [11] 0.952 | [15] 0.953 | [16] 0.985 | [17] 0.966 | [18] 0.998 | [26] 0.984 | [27] 0.973 | [28] 0.993 | [29] 0.954 | [22] 0.998

COc1ccc(NC(=O)/C=C/c2ccc(Cl)cc2)cc1
inactive: [1] 0.992 | [23] 0.958 | S. cerevisiae deletion strains, locus YCL061C, strain MRC1 (second series), hits give low values 1 | [5] 1 | [24] 1.01 | [25] 0.956 | [8] 0.986 | [11] 0.98 | [16] 1.02 | [26] 0.966 | [27] 0.977 | [28] 1 | [29] 0.961 | [22] 1.01

CC(=O)OCCCCN1C(=O)c2ccccc2C1=O
inactive: [1] 0.995 | [2] 1 | S. cerevisiae deletion strains, locus YCL061C, strain MRC1, hits give low values 0.986 | [3] 1.04 | [4] 1 | [5] 0.988 | [6] 0.995 | [7] 1.01 | [9] 0.943 | S. cerevisiae deletion strains, locus YHR087W, strain rtc3, hits give low values 1.01 | S. cerevisiae deletion strains, locus YJL187C, strain SWE1, hits give low values 1 | [10] 0.997 | [11] 0.977 | [12] 0.999 | [13] 1.02 | S. cerevisiae deletion strains, locus YLR058C, strain SHM2 (second series), hits give low values 0.994 | S. cerevisiae deletion strains, locus YLR085C, strain ARP6, hits give low values 0.967 | [14] 1.02 | S. cerevisiae deletion strains, locus YML094W, strain GIM5, hits give low values 1.05 | S. cerevisiae deletion strains, locus YMR219W, strain ESC1, hits give low values 1 | [15] 0.996 | [18] 1.02 | S. cerevisiae deletion strains, locus YNL298W, strain CLA4 (second series), hits give low values 0.983 | [19] 1 | S. cerevisiae deletion strains, locus YNR030W, strain Alg12, hits give low values 0.995 | [20] 0.993 | [21] 1 | [22] 1.05 | S. cerevisiae deletion strains, locus YPR135W, strain CTF4, hits give low values 0.975
